Where “and” joins values, the source holds several entries; their conditions need not be identical. Identical values can stand only once. Calls of active or inactive are those of the source.
Target: Albumin (Bos taurus) (UniProt P02769)
Sequence (P02769 whole entry, looked up): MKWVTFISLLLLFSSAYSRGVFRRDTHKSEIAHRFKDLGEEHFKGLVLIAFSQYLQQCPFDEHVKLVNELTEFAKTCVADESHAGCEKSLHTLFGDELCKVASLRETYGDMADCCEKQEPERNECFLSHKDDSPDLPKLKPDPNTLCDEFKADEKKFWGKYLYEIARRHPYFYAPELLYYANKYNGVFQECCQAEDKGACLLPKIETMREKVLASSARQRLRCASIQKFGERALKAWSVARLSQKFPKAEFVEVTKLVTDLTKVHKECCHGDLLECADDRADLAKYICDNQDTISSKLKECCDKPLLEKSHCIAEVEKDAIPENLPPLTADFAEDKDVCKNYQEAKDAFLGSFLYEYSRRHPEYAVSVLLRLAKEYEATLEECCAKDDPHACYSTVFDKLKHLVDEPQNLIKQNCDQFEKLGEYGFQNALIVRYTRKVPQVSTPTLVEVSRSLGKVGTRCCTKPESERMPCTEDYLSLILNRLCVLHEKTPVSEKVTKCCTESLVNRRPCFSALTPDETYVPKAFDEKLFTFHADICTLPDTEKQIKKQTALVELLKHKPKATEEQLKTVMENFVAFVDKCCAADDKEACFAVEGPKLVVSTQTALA
Assay: compounds binding labelled BSA control protein – biochemical, small-molecule microarray, Alexa647 label, 635/667 nm fluorescence, artefact control for SMM control protein annotation, profiling panel (AID 1118);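 further: score merges 667 nm emission intensity and signal-to-noise per printed compound spot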
Conditions: BSA-A647 binding, fluorescence 635 nm, higher = more signal
For `C[C@@H](ON=C1[C@H]2CCn3c(=O)n(-c4ccccc4)c(=O)n3[C@H]2[C@H](O)[C@@H]2O[C@H]12)c1cn([C@H](CO)Cc2ccccc2)nn1`, the composite z-score was 0.0073. For `CCOC(=O)C[C@H]1[C@H](OC(=O)c2ccccc2-c2ccccc2)[C@@H](NC(=O)Cc2ccc(OC)cc2)c2cc(OCCCO)ccc2N1C(=O)c1ccc2ccccc2n1`, the composite z-score was 0.0759 and 0.46. In the case of `CCOC(=O)[C@H](CC(C)C)NC(=O)CCC1CC(OC(=O)NCc2cccc3ccccc23)CC2(CCCC(COC(=O)NCc3ccccc3)O2)O1` (stereo not given in full), the composite z-score is reported as -0.294. With `Cc1ccc(S(=O)(=O)N[C@@H]2COC(=O)CC=C[C@@H](C)[C@@H]3C=C[C@H](O)[C@@H](COC(=O)CC=C[C@H]2C)O3)cc1` the composite z-score was -0.311 and -0.304. With `CO[C@@H]1COC(=O)[C@H](Cc2ccccc2)NC(=O)CC=C[C@@H](C)[C@H](OC)COC(=O)[C@@H](C)NC(=O)CC=C[C@H]1C` the composite z-score was -1.24 and 0.871.

Test system: not listed separately
Assay: probe aXIP binding to arrayed compounds – biochemical, NeuroSMM set, 635/667 nm fluorescence, primary screen (AID 1119);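 further: probe is the protein aXip251-270 applied at 1 µg/mL to compound-printed slides; binding of probe to printed compounds measured as 667 nm fluorescence plus signal to noise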
Conditions: small-molecule microarray, higher = more signal, called active from +8 up or from −8 down
For `CC(C)=NOC[C@@H](O)COCc1ccco1`, the composite Z-score was 1.56 (inactive). For `COC(=O)C1=C(C)N(Cc2ccccc2)C2=C(C(C)=O)C[C@@](O)(C(=O)OC)C(=O)N2[C@@H]1c1ccccc1`, the composite Z-score was 0.397 (inactive) and 0.38 (inactive). In the case of `COC(=O)[C@@]1(Cc2ccc(OC)cc2)[C@H]2c3cc(C(=O)N(C)C)n(Cc4ccc(O)c(OC)c4)c3C[C@H]2CN1C(=O)c1ccccc1`, the composite Z-score is reported as -0.0164 (inactive) and -0.483 (inactive). With `C=CC[C@H](O)c1ccc(OCCO)cc1` the composite Z-score was -0.745 (inactive) and 0.156 (inactive). With `CC(C)=NO[C@@H](C)c1cc(-c2c(C)cc(C)cc2C)no1` the composite Z-score was 0.454 (inactive). For `C[N+](C)(C)CCCCNC(=O)[C@H]1C[C@H]2C(=O)N[C@@H](CCCC[N+](C)(C)C)C(=O)N2[C@H]1c1ccc(O)cc1`, the composite Z-score was 0.472 (inactive) and 2.29 (inactive). With `C[C@@]1([C@@H](NC(=O)Cc2ccccc2)c2ccc(-c3ccccc3)cc2)C[C@H]1C1CCCCC1` the composite Z-score was 1.18 (inactive) and 0.111 (inactive) and 0.428 (inactive). In the case of `CCN1C(=O)[C@H]2[C@H]3[C@H](O)[C@H](O)CC(=NOC)[C@@H]3CC[C@H]2C1=O`, the composite Z-score is reported as -0.791 (inactive). For `O=C1NC(=O)C2C1C=CC(C(O)c1ccc([N+](=O)[O-])cc1)N2Nc1ccc(Cl)cc1Cl` (stereo not given), the composite Z-score was -0.35 (inactive) and -0.195 (inactive). For `C=C[C@H](C)[C@@H](O)c1ccc(OCCO)cc1`, the composite Z-score was -0.288 (inactive) and -0.162 (inactive). For `CC(C)CON=C1C[C@@H](O)[C@@H](O)[C@@H]2[C@@H]3C(=O)N(c4cccc(Oc5ccccc5)c4)C(=O)[C@@H]3CC[C@H]12`, the composite Z-score was -0.116 (inactive). With `CO[C@H]1COC(=O)CC=C[C@@H](C)COC(=O)[C@H](CCSC)NC(=O)CC=C[C@@H]1C` the composite Z-score was 2.77 (inactive) and 1.61 (inactive). In the case of `C=C[C@@H](OC)[C@H](O)c1ccc(OCCO)cc1`, the composite Z-score is reported as -0.158 (inactive) and -0.292 (inactive). For `CCOC(=O)c1ccc(NC(=O)O[C@H]2[C@H](OC(=O)Nc3ccccc3)[C@@H](OC(=O)Nc3ccccc3)[C@@H](OC)O[C@@H]2CO)cc1`, the composite Z-score was 1.09 (inactive) and 0.682 (inactive). For `C=CCN(C(=O)C(c1cccs1)N(CCOCCO)C(=O)/C=C\C(=O)O)c1ccc(OC)cc1` (stereo not given), the composite Z-score was 0.347 (inactive) and -0.659 (inactive). For `C#CCN1C(/C=C/c2ccccc2)C(=O)OC[C@H]1c1ccccc1` (stereo not given in full), the composite Z-score was -0.0965 (inactive) and 0.733 (inactive). With `CO[C@@H]1COC(=O)CC=C[C@H](C)COC(=O)[C@H](C)NC(=O)CC=C[C@H]1C` the composite Z-score was 0.332 (inactive). With `Cc1cc2c(nc1C)CCCN2CC(O)CN1CCCc2nc(-c3ccc(Br)cc3)ccc21` (stereo not given) the composite Z-score was 2.2 (inactive) and 4.49 (inactive). For `C=CCN(CCCCC)C(=O)C(c1cccs1)N(CCOCCO)C(=O)/C=C\C(=O)O` (stereo not given), the composite Z-score was -0.116 (inactive) and 0.239 (inactive). With `COc1ccc(-c2ccc3c(n2)CCCN3CC(O)CN2CCCc3nc(-c4ccc(Br)cc4)ccc32)cc1` (stereo not given) the composite Z-score was 1.48 (inactive) and 2.85 (inactive). For `C=C[C@H](OC)[C@@H](O)c1ccc(OCCO)cc1`, the composite Z-score was 0.459 (inactive) and -0.239 (inactive). In the case of `C=CCN(C(=O)C1N(CCCCCCO)C(=O)C2C(C(=O)O)C3C=CC21O3)c1ccc(OC)cc1` (stereo not given), the composite Z-score is reported as -0.344 (inactive) and -0.542 (inactive). For `O=C1C[C@]2(c3ccc([N+](=O)[O-])cc3)C(=O)N(Cc3ccccc3)c3cc(CO)ccc3[C@H]2N1C1CCCCC1`, the composite Z-score was 0.285 (inactive) and -0.0345 (inactive). For `C=CCN(C(=O)C1N(c2c(Cl)cccc2CO)C(=O)C2C(C(=O)O)C3C=CC21O3)c1ccc(OC)cc1` (stereo not given), the composite Z-score was -0.172 (inactive) and -0.621 (inactive). With `C=CCN(C(=O)C1N(CCOCCO)C(=O)C2C(C(=O)O)C3C=CC21O3)C(C)(C)C` (stereo not given) the composite Z-score was 0.519 (inactive) and -0.158 (inactive). With `COC(=O)C1=C2N(Cc3ccccc3)C(C)=C(C(=O)OC)[C@@H](c3ccccc3)N2C(=O)[C@](O)(C(=O)OC)C1` the composite Z-score was 0.606 (inactive) and 0.656 (inactive). In the case of `O=c1n(-c2ccccc2)c(=O)n2n1CC[C@@H]1C(=NOC[C@@H](O)COCc3ccco3)[C@H]3O[C@H]3[C@@H](O)[C@@H]12`, the composite Z-score is reported as -0.014 (inactive) and 0.545 (inactive). With `CC(CO)N1C(=O)[C@@H]2C3C(=O)OCCC=C[C@H]3OC23C=CCN(c2ccc(Cl)cc2)C(=O)[C@@H]13` (stereo not given in full) the composite Z-score was -0.33 (inactive) and 0.551 (inactive). With `CC(C)[Si]1(C(C)C)OCc2cc(CCCc3cc4c(c(CCc5ccccc5)n3)[Si](C(C)C)(C(C)C)OC4)nc(CCc3ccccc3)c21` the composite Z-score was -0.436 (inactive) and -0.38 (inactive). For `C=CCN(Cc1ccccc1)C(=O)C1N(CCOCCO)C(=O)C2C(C(=O)O)C3C=CC21O3` (stereo not given), the composite Z-score was -0.124 (inactive) and 0.217 (inactive). In the case of `C[N+](C)(C)CCCCCCNC(=O)[C@H]1C[C@H]2C(=O)N[C@@H](CCCC[N+](C)(C)C)C(=O)N2[C@H]1c1cccc(OCCO)c1`, the composite Z-score is reported as 0.891 (inactive) and -0.166 (inactive). With `CCCCCN1CC=CC23O[C@@H]4C=CCCOC(=O)C4[C@H]2C(=O)N(C(C)CO)[C@@H]3C1=O` (stereo not given in full) the composite Z-score was -0.0812 (inactive) and -0.45 (inactive). For `O=C1[C@H]2[C@H]3[C@H](O)[C@H](O)CC(=NOCc4ccccc4)[C@H]3CC[C@H]2C(=O)N1Cc1ccccc1`, the composite Z-score was -0.283 (inactive). For `CO[C@H]1COC(=O)CC=C[C@H](C)[C@H](OC)COC(=O)[C@@H](C)COC(=O)CC=C[C@@H]1C`, the composite Z-score was 0.606 (inactive) and -0.054 (inactive). In the case of `CN1C(=O)C2CC=C([C@H]3Oc4ccccc4S(=O)(=O)N4CCC[C@@H]34)CC2C1=O` (stereo not given in full), the composite Z-score is reported as 0.183 (inactive) and -0.213 (inactive). With `C[C@@H](ON=C1[C@H]2CCn3c(=O)n(-c4ccccc4)c(=O)n3[C@H]2[C@H](O)[C@@H]2O[C@H]12)c1cn([C@H](CO)Cc2ccccc2)nn1` the composite Z-score was 0.116 (inactive). In the case of `CCOC(=O)C[C@H]1[C@H](OC(=O)c2ccccc2-c2ccccc2)[C@@H](NC(=O)Cc2ccc(OC)cc2)c2cc(OCCCO)ccc2N1C(=O)c1ccc2ccccc2n1`, the composite Z-score is reported as -0.252 (inactive) and -0.128 (inactive). In the case of `CCOC(=O)[C@H](CC(C)C)NC(=O)CCC1CC(OC(=O)NCc2cccc3ccccc23)CC2(CCCC(COC(=O)NCc3ccccc3)O2)O1` (stereo not given in full), the composite Z-score is reported as -0.19 (inactive). For `Cc1ccc(S(=O)(=O)N[C@@H]2COC(=O)CC=C[C@@H](C)[C@@H]3C=C[C@H](O)[C@@H](COC(=O)CC=C[C@H]2C)O3)cc1`, the composite Z-score was -0.842 (inactive) and -0.0662 (inactive). In the case of `CO[C@@H]1COC(=O)[C@H](Cc2ccccc2)NC(=O)CC=C[C@@H](C)[C@H](OC)COC(=O)[C@@H](C)NC(=O)CC=C[C@H]1C`, the composite Z-score is reported as -0.17 (inactive) and -0.452 (inactive).

Reference: PubChem BioAssay
